# From ChEMBL document CHEMBL2218924, “A broad activity screen in support of a chemogenomic map for kinase signalling research and drug discovery” (Biochem J, 2013)
# Legend:
# [1] = biological target: Tyrosine-protein kinase SYK (Homo sapiens) (UniProt P43405); details: at 10 µM
# [2] = biological target: T1, Mitogen-activated protein kinase kinase kinase 7 (Homo sapiens) (UniProt O43318); details: at 1 µM
# T1 sequence (whole entry): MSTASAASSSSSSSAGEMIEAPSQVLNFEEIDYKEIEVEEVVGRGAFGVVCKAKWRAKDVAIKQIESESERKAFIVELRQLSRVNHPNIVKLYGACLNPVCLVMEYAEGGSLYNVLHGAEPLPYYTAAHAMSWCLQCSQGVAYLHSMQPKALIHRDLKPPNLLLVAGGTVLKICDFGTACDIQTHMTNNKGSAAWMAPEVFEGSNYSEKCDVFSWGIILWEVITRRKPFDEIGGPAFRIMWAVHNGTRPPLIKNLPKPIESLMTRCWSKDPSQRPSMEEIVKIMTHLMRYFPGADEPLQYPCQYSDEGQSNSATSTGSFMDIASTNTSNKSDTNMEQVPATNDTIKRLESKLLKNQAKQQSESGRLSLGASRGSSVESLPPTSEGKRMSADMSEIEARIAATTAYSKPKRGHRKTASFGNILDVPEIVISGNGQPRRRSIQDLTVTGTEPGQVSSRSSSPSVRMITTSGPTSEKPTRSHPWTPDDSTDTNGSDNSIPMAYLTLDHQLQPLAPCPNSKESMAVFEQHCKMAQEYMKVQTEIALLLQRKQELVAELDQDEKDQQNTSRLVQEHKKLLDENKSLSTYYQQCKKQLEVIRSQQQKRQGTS
# [3] = biological target: T1, Mitogen-activated protein kinase kinase kinase 7 (Homo sapiens); details: at 10 µM
# [4] = biological target: T2, Serine/threonine-protein kinase TAO1 (Homo sapiens) (UniProt Q7L7X3); details: at 1 µM
# T2 sequence (whole entry): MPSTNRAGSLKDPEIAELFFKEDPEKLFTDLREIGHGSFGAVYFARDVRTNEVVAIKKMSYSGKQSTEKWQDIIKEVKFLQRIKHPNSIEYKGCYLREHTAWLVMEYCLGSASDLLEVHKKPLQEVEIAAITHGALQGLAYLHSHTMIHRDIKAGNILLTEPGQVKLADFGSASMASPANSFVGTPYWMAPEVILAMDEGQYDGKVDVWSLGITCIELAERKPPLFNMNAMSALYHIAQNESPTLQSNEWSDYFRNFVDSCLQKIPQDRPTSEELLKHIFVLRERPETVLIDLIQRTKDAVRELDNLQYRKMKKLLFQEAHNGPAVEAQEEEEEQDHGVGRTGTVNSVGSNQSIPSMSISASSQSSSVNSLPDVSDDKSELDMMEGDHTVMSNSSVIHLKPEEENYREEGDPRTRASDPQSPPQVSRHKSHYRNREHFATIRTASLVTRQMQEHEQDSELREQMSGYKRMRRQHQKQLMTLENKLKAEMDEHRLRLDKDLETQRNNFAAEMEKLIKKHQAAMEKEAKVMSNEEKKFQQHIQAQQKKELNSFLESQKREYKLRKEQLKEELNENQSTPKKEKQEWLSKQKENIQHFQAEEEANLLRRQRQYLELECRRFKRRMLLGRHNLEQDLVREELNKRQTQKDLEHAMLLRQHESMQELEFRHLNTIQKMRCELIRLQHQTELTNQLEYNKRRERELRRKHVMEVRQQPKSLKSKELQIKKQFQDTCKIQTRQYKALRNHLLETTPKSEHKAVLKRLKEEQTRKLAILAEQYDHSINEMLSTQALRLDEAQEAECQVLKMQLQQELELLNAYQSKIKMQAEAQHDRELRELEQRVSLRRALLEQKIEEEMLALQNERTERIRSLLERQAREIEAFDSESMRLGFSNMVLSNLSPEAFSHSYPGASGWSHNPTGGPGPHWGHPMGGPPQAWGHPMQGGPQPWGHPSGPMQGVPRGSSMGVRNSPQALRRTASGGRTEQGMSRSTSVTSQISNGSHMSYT
# [5] = biological target: T2, Serine/threonine-protein kinase TAO1 (Homo sapiens); details: at 10 µM
# [6] = biological target: T3, Serine/threonine-protein kinase TAO2 (Homo sapiens) (UniProt Q9UL54); details: at 1 µM
# T3 sequence (whole entry): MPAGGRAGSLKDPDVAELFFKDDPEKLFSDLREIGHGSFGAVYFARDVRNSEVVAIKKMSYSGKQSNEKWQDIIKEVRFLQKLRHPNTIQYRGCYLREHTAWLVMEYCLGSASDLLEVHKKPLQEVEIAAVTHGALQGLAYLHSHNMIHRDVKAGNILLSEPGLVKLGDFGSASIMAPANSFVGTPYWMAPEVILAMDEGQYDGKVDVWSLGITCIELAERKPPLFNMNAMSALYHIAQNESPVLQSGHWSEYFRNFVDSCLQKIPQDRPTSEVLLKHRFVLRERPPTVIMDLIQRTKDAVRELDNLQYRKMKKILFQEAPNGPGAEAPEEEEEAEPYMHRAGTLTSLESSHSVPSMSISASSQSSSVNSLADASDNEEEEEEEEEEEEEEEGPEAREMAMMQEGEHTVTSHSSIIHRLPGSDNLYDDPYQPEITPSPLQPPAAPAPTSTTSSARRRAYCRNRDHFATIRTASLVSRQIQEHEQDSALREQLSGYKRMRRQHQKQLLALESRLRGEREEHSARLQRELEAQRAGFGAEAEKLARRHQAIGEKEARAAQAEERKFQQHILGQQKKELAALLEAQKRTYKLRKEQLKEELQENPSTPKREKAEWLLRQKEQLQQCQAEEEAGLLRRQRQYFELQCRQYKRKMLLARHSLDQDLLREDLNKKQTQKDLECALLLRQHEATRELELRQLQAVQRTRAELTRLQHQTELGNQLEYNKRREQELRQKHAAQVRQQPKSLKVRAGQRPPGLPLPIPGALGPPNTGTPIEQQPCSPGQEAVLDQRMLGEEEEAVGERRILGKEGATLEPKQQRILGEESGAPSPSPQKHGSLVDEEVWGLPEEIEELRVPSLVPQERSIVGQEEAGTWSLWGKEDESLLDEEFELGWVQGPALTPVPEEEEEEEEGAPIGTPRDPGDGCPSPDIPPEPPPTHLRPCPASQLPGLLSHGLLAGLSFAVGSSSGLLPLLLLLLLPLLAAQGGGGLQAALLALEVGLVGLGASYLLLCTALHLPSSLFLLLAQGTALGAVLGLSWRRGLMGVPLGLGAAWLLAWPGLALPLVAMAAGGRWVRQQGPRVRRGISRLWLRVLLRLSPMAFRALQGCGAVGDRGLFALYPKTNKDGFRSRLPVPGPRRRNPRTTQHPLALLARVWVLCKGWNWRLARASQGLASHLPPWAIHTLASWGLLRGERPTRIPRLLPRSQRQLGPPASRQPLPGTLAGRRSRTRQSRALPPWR
# [7] = biological target: T3, Serine/threonine-protein kinase TAO2 (Homo sapiens); details: at 10 µM
# [8] = biological target: T4, Serine/threonine-protein kinase TAO3 (Homo sapiens) (UniProt Q9H2K8); details: at 1 µM
# T4 sequence (whole entry): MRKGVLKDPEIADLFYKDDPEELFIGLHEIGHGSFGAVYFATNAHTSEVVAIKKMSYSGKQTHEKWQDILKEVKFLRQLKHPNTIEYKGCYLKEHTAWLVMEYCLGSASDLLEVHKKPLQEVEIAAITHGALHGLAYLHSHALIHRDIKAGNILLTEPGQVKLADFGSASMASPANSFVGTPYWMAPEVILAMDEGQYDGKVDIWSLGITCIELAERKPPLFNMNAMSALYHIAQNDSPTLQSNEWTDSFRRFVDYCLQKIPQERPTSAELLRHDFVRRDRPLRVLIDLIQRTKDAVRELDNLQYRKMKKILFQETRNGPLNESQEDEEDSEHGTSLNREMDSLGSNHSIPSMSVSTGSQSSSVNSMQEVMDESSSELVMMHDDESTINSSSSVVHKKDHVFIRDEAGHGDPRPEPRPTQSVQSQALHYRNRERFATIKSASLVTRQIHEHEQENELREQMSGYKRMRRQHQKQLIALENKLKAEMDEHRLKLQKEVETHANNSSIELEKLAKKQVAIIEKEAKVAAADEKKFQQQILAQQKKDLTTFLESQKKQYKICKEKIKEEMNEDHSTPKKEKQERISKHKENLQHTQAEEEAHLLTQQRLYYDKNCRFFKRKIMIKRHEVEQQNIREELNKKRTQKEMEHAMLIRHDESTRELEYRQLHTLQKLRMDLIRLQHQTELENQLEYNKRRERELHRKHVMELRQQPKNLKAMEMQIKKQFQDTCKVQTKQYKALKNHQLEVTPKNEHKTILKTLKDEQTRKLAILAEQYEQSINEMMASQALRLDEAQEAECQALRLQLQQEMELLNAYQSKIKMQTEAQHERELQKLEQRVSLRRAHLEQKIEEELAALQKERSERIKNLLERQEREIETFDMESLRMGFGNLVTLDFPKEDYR
# [9] = biological target: T4, Serine/threonine-protein kinase TAO3 (Homo sapiens); details: at 10 µM
# [10] = biological target: T5, Serine/threonine-protein kinase TBK1 (Homo sapiens) (UniProt Q9UHD2); details: at 1 µM
# T5 sequence (whole entry): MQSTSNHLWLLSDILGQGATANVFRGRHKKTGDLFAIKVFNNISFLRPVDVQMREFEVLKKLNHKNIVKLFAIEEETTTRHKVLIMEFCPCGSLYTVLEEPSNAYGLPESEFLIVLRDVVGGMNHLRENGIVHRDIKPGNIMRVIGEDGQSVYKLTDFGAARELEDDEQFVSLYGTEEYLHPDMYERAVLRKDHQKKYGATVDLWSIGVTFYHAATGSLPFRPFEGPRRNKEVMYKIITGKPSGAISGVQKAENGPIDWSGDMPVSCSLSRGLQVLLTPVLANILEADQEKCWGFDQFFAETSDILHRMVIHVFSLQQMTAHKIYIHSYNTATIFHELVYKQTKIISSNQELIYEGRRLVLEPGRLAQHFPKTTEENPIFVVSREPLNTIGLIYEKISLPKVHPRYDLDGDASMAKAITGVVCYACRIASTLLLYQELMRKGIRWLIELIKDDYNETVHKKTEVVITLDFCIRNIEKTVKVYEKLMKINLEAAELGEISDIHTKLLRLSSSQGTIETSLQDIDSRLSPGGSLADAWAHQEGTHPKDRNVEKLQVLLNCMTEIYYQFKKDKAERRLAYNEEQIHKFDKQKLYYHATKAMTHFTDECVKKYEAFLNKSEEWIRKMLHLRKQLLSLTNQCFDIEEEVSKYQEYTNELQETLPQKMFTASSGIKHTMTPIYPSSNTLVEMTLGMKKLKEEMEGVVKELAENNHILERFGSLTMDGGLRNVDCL
compound,measurement,setting,value
O=C(Nc1cccc(Nc2cc(Nc3cccc(C(F)(F)F)c3)ncn2)c1)C1CC1,residual activity,[1],105%
same,residual activity,[2],95%
same,residual activity,[3],95%
same,residual activity,[4],100%
same,residual activity,[5],73%
same,residual activity,[6],94%
same,residual activity,[7],80%
same,residual activity,[8],100%
same,residual activity,[9],96%
same,residual activity,[10],89%
